# Experimental data from PubChem BioAssay (NCI).
# About 83,000 compounds went through this panel and 20% of them were active in at least one assay; those are over-represented in the sample as a whole.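 Interpretation: 100, growth as untreated; towards 0, rising growth inhibition; 0, no net growth; 0 to -100, cell death. Compounds scoring below 10 were considered active.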 Values without a mark were called inactive. Calls of active or inactive are those of the source.
# Tested on: SK-MEL-2 melanoma
# Assay: NCI-60 one-dose screen, 48 h (100 = growth as untreated, 0 = no growth, -100 = all killed)
# Conditions: 10 µM unless noted
row,SMILES,growth
1,CCCCCCCCCCCCCCCCCC1=NCCN1CCNC(C)=O,111%
2,Clc1ccc(N/N=C(/c2ccccc2)c2ccccn2)nc1,63.5%
3,COc1ccc(-n2nnnc2-c2cn[nH]c2C(F)(F)F)cc1,92.4%
4,COc1cc2ncnc(-n3ncc4cc(NC(=O)Nc5ccc(Cl)c(Cl)c5)ccc43)c2cc1OC,-26.6% (active)
5,CCOC(=O)c1c(C)oc2ncnc(Nc3ccc(C(=O)NCCc4ccccc4)cc3)c12,82.5%
6,CC(=O)/C(=C/c1ccc(-c2ccccc2)cc1)C(=O)c1ccccc1,99.1%
7,N=C(N)c1ccc(-c2ccc(-c3ccc(F)cc3)s2)cc1,-62.1% (active)
8,NC(=O)CC(NC(=O)COc1ccc(Cl)cc1Cl)C(=O)O (configuration not stated),104%
9,Cc1nc(NC(=O)NC2CCCCC2)sc1C(=O)NN,21.7%
10,CCOC(=O)C1=C(C(F)(F)F)NC(=S)NC1CN1C(=O)c2ccccc2C1=O (configuration not stated),100%
11,NC(=O)c1c(Nc2ccccc2)nn2cc(-c3nc4ccccc4s3)c(N)nc12,100%
12,O=C(/C=C/c1ccc(Br)cc1)c1ccccc1,103%
13,Cc1c(O)c(N=Nc2ccc(C(=O)O)c(O)c2)c2ccccc2c1O,92.7%
14,COc1ccc2c(c1)/C(=C/c1c(-c3cc(OC)c(OC)c(OC)c3)nc3sccn13)C(=O)N2,98.6%
15,CCOC(=O)c1cc(C(=O)c2ccc(Br)cc2)n2cc(C)cc(C)c12,91.3%
16,COc1cccc(Cn2cc3c(c2)-c2oncc2CC3)c1,35.5%
17,CCCCCSc1ccc2nc(NC(=O)OCC)sc2c1,45.5%
18,COc1ccc(C2C3(C#N)C(N)=NC(=C(C#N)C#N)C23C#N)cc1OC (configuration not stated),104%
19,CCCCCCCCCCCCCCCC[n+]1cccc(C#N)c1,97.7%
20,CC(C)OC(=O)c1ccc2n1CCCc1cnc(Nc3ccccc3)nc1-2,66.3%
21,COc1cc(Cn2ccc3c2-c2oncc2CC3)cc(OC)c1,28.8%
22,COC(=O)c1ccc(C(=Nc2ccc(N(C)C(=O)CN3CCN(C)CC3)cc2)c2c(O)[nH]c3ccc(C(=O)OC)cc23)cc1,47.7%
23,COc1cccc2c1nc1cccc(OC)c1[n+]2[O-],35.6%
24,CC(=O)NNC(=O)c1sc(NC(C)=O)nc1C,35.3%
25,CCOC(=O)NNc1[nH]c(-c2ccc(OC)cc2)cc1C#N,105%
26,COc1cc(N)c2nccc(C)c2c1OC,103%
27,CCOC(=O)c1c2c(cn1Cc1ccccc1)-c1oncc1CC2,115%

# Tested on: EKVX NSCLC
# Assay: as above
# Conditions: 10 µM
row,SMILES,growth
1,COc1ccc(Cn2cc3c(c2-c2ccccc2)CCc2cnoc2-3)cc1OC,46.5%
2,Cc1ccc2c(O)c(O)cc(NC(C)CCCN)c2n1 (configuration not stated),78%
3,CC(C)(C)c1ccc([I+]c2ccc(C(C)(C)C)cc2)cc1,15.6%
4,COC(=O)/C(Br)=C/c1c[nH]c2ccc(Br)cc12,76.2%
5,COC(=O)c1ccc2[nH]c(O)c(C(=Nc3ccc(N(C)C(=O)CN4CCN(C)CC4)cc3)c3cccc(OC)c3)c2c1,38.7%
6,C#CCCCCCCC[C@@H]1OC(=O)[C@H]([C@@H](C)CC)NC(=O)[C@@H]([C@@H](C)CC)NC(=O)CC(=O)[C@@H]1C,93.4%
7,COC(=O)c1ccc2[nH]c(O)c(C(=Nc3ccc(N(C)C(=O)CN4CCN(C)CC4)cc3)c3ccc(C)cc3)c2c1,23%
8,COC(=O)C(C)[C@H]1CC[C@@H]2[C@]1(C)CC=C1[C@]23C=C[C@]2(C[C@@H](OC(C)=O)CC[C@]12C)C(C(=O)OC)C3C(=O)OC (some centres not stated),86.1%
9,Cc1nc2c(nnn2-c2ccccc2)c2nc(-c3ccccc3)oc(=O)c12,99.3%
10,CC(O)C(N)=O (configuration not stated),99.6%
11,Nc1nc2c(c3cnccc13)C(c1cccc(Cl)c1)Cc1cnccc1-2 (configuration not stated),24.2%
12,CC(=O)OCC1O[C@@H](OC(C)=O)[C@@H](NC(=O)NS(=O)(=O)c2ccccc2)C(OC(C)=O)[C@@H]1OC(C)=O (some centres not stated),96.4%
13,CCOC(=O)c1ccc2n1CCCc1cnc(NC(C)=O)nc1-2,98.5%
14,CCCCCCCCCCCCCCCCCC1=NCCN1CCNC(C)=O,80%
15,Clc1ccc(N/N=C(/c2ccccc2)c2ccccn2)nc1,18.5%
16,COc1ccc(-n2nnnc2-c2cn[nH]c2C(F)(F)F)cc1,90.3%
17,COc1cc2ncnc(-n3ncc4cc(NC(=O)Nc5ccc(Cl)c(Cl)c5)ccc43)c2cc1OC,-16.1% (active)
18,CCOC(=O)c1c(C)oc2ncnc(Nc3ccc(C(=O)NCCc4ccccc4)cc3)c12,90.4%
19,CC(=O)/C(=C/c1ccc(-c2ccccc2)cc1)C(=O)c1ccccc1,100%
20,N=C(N)c1ccc(-c2ccc(-c3ccc(F)cc3)s2)cc1,-91.4% (active)

row,SMILES,growth
1,NC(=O)CC(NC(=O)COc1ccc(Cl)cc1Cl)C(=O)O (configuration not stated),111%
2,Cc1nc(NC(=O)NC2CCCCC2)sc1C(=O)NN,119%
3,CCOC(=O)C1=C(C(F)(F)F)NC(=S)NC1CN1C(=O)c2ccccc2C1=O (configuration not stated),113%
4,NC(=O)c1c(Nc2ccccc2)nn2cc(-c3nc4ccccc4s3)c(N)nc12,89.5%
5,O=C(/C=C/c1ccc(Br)cc1)c1ccccc1,109%
6,Cc1c(O)c(N=Nc2ccc(C(=O)O)c(O)c2)c2ccccc2c1O,66.4%
7,COc1ccc2c(c1)/C(=C/c1c(-c3cc(OC)c(OC)c(OC)c3)nc3sccn13)C(=O)N2,94.3%
8,CCOC(=O)c1cc(C(=O)c2ccc(Br)cc2)n2cc(C)cc(C)c12,99.5%
9,COc1cccc(Cn2cc3c(c2)-c2oncc2CC3)c1,27.2%
10,CCCCCSc1ccc2nc(NC(=O)OCC)sc2c1,30.3%
11,COc1ccc(C2C3(C#N)C(N)=NC(=C(C#N)C#N)C23C#N)cc1OC (configuration not stated),94.6%
12,CCCCCCCCCCCCCCCC[n+]1cccc(C#N)c1,98%
13,CC(C)OC(=O)c1ccc2n1CCCc1cnc(Nc3ccccc3)nc1-2,57.6%
14,COc1cc(Cn2ccc3c2-c2oncc2CC3)cc(OC)c1,53.9%
15,COC(=O)c1ccc(C(=Nc2ccc(N(C)C(=O)CN3CCN(C)CC3)cc2)c2c(O)[nH]c3ccc(C(=O)OC)cc23)cc1,64.3%
16,COc1cccc2c1nc1cccc(OC)c1[n+]2[O-],57.8%
17,CC(=O)NNC(=O)c1sc(NC(C)=O)nc1C,115%
18,CCOC(=O)NNc1[nH]c(-c2ccc(OC)cc2)cc1C#N,102%
19,COc1cc(N)c2nccc(C)c2c1OC,92.7%
20,CCOC(=O)c1c2c(cn1Cc1ccccc1)-c1oncc1CC2,91.3%
